Assay results published in the supplement of paper PMC9694430.

What was measured:
Test in all cases: thermal shift delta Tm vs DMSO control; higher = stronger stabilization (binding)
Conditions in all cases: 12.5 µM; protein concentration 2 µM
LOC_OS01G01410-cb001 = system: LOC_OS01G01410-cb001
Procedure, shortened: (§1)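 Purified, E. coli-expressed rice kinase domain constructs were tested by differential scanning fluorimetry in 96-well plates: 19.5 μl of 2 μM kinase in 100 mM potassium phosphate pH 7.5, 150 mM NaCl, 10% glycerol, 5 × SYPRO Orange, plus compound in DMSO. Fluorescence was read from 25°C to 95°C at 0.05°C/s. Melting temperatures came from Boltzmann fits, and the shift is the triplicate mean relative to protein with DMSO alone.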

LOC_OS01G02750-cb003 = system: LOC_OS01G02750-cb003
Procedure, shortened: as §1

LOC_OS01G10900-cb004 = system: LOC_OS01G10900-cb004
Procedure, shortened: as §1

LOC_OS01G13800-cb001 = system: LOC_OS01G13800-cb001
Procedure, shortened: as §1

LOC_OS01G14860-cb001 = system: LOC_OS01G14860-cb001
Procedure, shortened: as §1

LOC_OS01G21960-cb002 = system: LOC_OS01G21960-cb002
Procedure, shortened: as §1

LOC_OS01G39600-cb002 = system: LOC_OS01G39600-cb002
Procedure, shortened: as §1

LOC_OS01G48390-cb002 = system: LOC_OS01G48390-cb002
Procedure, shortened: as §1

LOC_OS01G51400-cb002 = system: LOC_OS01G51400-cb002
Procedure, shortened: as §1

LOC_OS01G52050-cb004 = system: T1, LOC_OS01G52050-cb004
T1 sequence (whole entry): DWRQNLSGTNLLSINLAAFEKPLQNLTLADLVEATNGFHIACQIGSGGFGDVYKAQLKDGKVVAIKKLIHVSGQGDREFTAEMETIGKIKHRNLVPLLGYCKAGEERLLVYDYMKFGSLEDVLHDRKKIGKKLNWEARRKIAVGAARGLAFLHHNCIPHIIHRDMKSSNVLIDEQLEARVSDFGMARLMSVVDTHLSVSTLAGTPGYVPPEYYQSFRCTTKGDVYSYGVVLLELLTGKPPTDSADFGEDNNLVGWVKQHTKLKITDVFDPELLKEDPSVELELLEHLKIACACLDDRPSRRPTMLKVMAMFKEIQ
Procedure, shortened: as §1

LOC_OS01G57100-cb003 = system: LOC_OS01G57100-cb003
Procedure, shortened: as §1

LOC_OS01G60330-cb001 = system: LOC_OS01G60330-cb001
Procedure, shortened: as §1

LOC_OS01G60700-cb002 = system: LOC_OS01G60700-cb002
Procedure, shortened: as §1

LOC_OS01G63280-cb003 = system: LOC_OS01G63280-cb003
Procedure, shortened: as §1

LOC_OS01G67340-cb003 = system: LOC_OS01G67340-cb003
Procedure, shortened: as §1

LOC_OS01G70970-cb002 = system: LOC_OS01G70970-cb002
Procedure, shortened: as §1

LOC_OS02G07810-cb001 = system: LOC_OS02G07810-cb001
Procedure, shortened: as §1

LOC_OS02G08530-cb003 = system: LOC_OS02G08530-cb003
Procedure, shortened: as §1

LOC_OS02G14120-cb001 = system: LOC_OS02G14120-cb001
Procedure, shortened: as §1

LOC_OS02G17970-cb001 = system: LOC_OS02G17970-cb001
Procedure, shortened: as §1

Row | Compound | thermal shift delta Tm (LOC_OS01G01410-cb001) | thermal shift delta Tm (LOC_OS01G02750-cb003) | thermal shift delta Tm (LOC_OS01G10900-cb004) | thermal shift delta Tm (LOC_OS01G13800-cb001) | thermal shift delta Tm (LOC_OS01G14860-cb001) | thermal shift delta Tm (LOC_OS01G21960-cb002) | thermal shift delta Tm (LOC_OS01G39600-cb002) | thermal shift delta Tm (LOC_OS01G48390-cb002) | thermal shift delta Tm (LOC_OS01G51400-cb002) | thermal shift delta Tm (LOC_OS01G52050-cb004) | thermal shift delta Tm (LOC_OS01G57100-cb003) | thermal shift delta Tm (LOC_OS01G60330-cb001) | thermal shift delta Tm (LOC_OS01G60700-cb002) | thermal shift delta Tm (LOC_OS01G63280-cb003) | thermal shift delta Tm (LOC_OS01G67340-cb003) | thermal shift delta Tm (LOC_OS01G70970-cb002) | thermal shift delta Tm (LOC_OS02G07810-cb001) | thermal shift delta Tm (LOC_OS02G08530-cb003) | thermal shift delta Tm (LOC_OS02G14120-cb001) | thermal shift delta Tm (LOC_OS02G17970-cb001)
1 | CC(C)(CO)n1cc(C(=O)c2cncc(NC(=O)Cc3ccc(Cl)cn3)c2)c2cnc(N)nc21 | 0.23 °C | 0.58 °C | 0.35 °C | 0.55 °C | 0.5 °C | 0.13 °C | 0.32 °C | 0.37 °C | -0.05 °C | 2.82 °C | 0.95 °C | 0.35 °C | 0.16 °C | 0.14 °C | 0.19 °C | 0.28 °C | -0.84 °C | 0.77 °C | 3.51 °C | 0.53 °C
2 | Cc1ccc(C(=O)Nc2ccc(CN3CCN(C)CC3)c(C(F)(F)F)c2)cc1C#Cc1cnc2[nH]ncc2c1 [GZD824 Dimesylate] | 4.32 °C | 3.52 °C | 5.49 °C | -0.24 °C | 6.49 °C | 1.24 °C | 22.8 °C | 2.71 °C | 0.45 °C | 3.71 °C | 1.83 °C | 4.46 °C | 1.12 °C | 16.6 °C | 2.51 °C | 5.22 °C | 0.8 °C | 3.54 °C | 4.33 °C | 0.61 °C
3 | Nc1nc2cc(-c3ccc4ncc(C(=O)N5CCOCC5)n4c3)ccc2o1 [Serabelisib (INK-1117,MLN-1117,TAK-117)] | 0.8 °C | 1.57 °C | 2.36 °C | 0.43 °C | 1.16 °C | 0.81 °C | 0.1 °C | 0.39 °C | 0.34 °C | 3.87 °C | 1.55 °C | 0.93 °C | 0.36 °C | 0.07 °C | 1.26 °C | 1.33 °C | 0.05 °C | 1.17 °C | 2.02 °C | 0.23 °C
4 | C[C@@H](N)[C@H]1CC[C@H](C(=O)Nc2ccncc2)CC1 | 1.02 °C | 0.15 °C | 0.1 °C | 0.65 °C | 0.11 °C | 0.84 °C | 0.45 °C | 0.65 °C | 0.29 °C | -0.08 °C | 0.49 °C | 1.12 °C | 1.12 °C | 0.48 °C | 0.04 °C | 0.52 °C | 0.9 °C | 0.85 °C | 0.71 °C | 0.32 °C
5 | CS(=O)(=O)c1cccc(CNc2nc(Nc3ccc4c(c3)CCC(=O)N4)ncc2C(F)(F)F)c1 | 3.58 °C | 3.6 °C | 1.39 °C | -0.34 °C | 3.83 °C | 3.04 °C | 7.76 °C | 3.42 °C | 2.2 °C | 5.18 °C | 1.78 °C | 4.37 °C | 0.7 °C | 1.3 °C | 1.2 °C | 6.42 °C | 1.43 °C | 2.07 °C | 5.48 °C | 0.72 °C
6 | O=C1NC(=O)/C(=C/c2cccc(C(F)(F)F)c2)S1 | -0.06 °C | 0.14 °C | 0.2 °C | 0.24 °C | 0.12 °C | 0.28 °C | -0.09 °C | 0.08 °C | 0.11 °C | 0.12 °C | 0.63 °C | 0.3 °C | 0.3 °C | 0.28 °C | 0.15 °C | 0.3 °C | 0.46 °C | 0.44 °C | -0.36 °C | 0.43 °C
7 | CCN(CC)CCNC(=O)c1c(C)[nH]c(/C=C2\C(=O)Nc3ccc(F)cc32)c1C [Sunitinib Malate] | 4.49 °C | 1.04 °C | 0.54 °C | -0.1 °C | 1.29 °C | 2.13 °C | 2.58 °C | 2.08 °C | 0 °C | 7.04 °C | 0.44 °C | 9.27 °C | 0.27 °C | 0.02 °C | 2.37 °C | 7 °C | -0.25 °C | 5.21 °C | 7.4 °C | -0.05 °C
8 | O=C(/C=C/c1ccc(O)c(O)c1)c1ccc(O)cc1O [Butein] | 3.34 °C | 6.05 °C | 1.41 °C | 1.88 °C | 4.26 °C | 3.26 °C | 4.11 °C | 1.83 °C | 2.14 °C | 9.01 °C | 4.85 °C | 7.74 °C | 1.12 °C | 17.7 °C | 7.74 °C | 2.95 °C | 1.6 °C | 1.81 °C | 4.14 °C | 3.5 °C
9 | COc1cc2ncnc(Nc3ccc(Cl)cc3F)c2cc1OC | 0.69 °C | 0.81 °C | 0.27 °C | 0.26 °C | 0.32 °C | 0.85 °C | 1.07 °C | 0.9 °C | 0.46 °C | 0.58 °C | 1.2 °C | 0.41 °C | 1.4 °C | 0.51 °C | 0.32 °C | 0.2 °C | 1.32 °C | 1.3 °C | 4.69 °C | 1.1 °C
10 | CN1CCN(c2ccc(OC(F)(F)F)c(Nc3ncc4c(n3)-c3c(c(C(N)=O)nn3CCO)CC4)c2)CC1 | 0.81 °C | 1.85 °C | 0.67 °C | -0.54 °C | 0.5 °C | 0.64 °C | 0.04 °C | -0.15 °C | 0.17 °C | 1.03 °C | 1.21 °C | 0.44 °C | 0.52 °C | 0.63 °C | 0.36 °C | 0.12 °C | 0.04 °C | 1.25 °C | 1.17 °C | 0.51 °C
11 | COc1c(C)c(C(=O)c2ccc(N)c(C(=O)O)c2)n2ccccc12 | 0.21 °C | 1.05 °C | 0.42 °C | -0.23 °C | 0.24 °C | 0.79 °C | -11.6 °C | 0.46 °C | 0.21 °C | 0.12 °C | 1.57 °C | 0.95 °C | 1.12 °C | -0.1 °C | -0.08 °C | 0.36 °C | 0.92 °C | 0.95 °C | -0.55 °C | 1.28 °C
12 | O=C1NC(=O)/C(=C/c2ccc(-c3ccc(F)cc3O)o2)S1 | 3.59 °C | 5.21 °C | 2.81 °C | 2.09 °C | 4.25 °C | 2.37 °C | 7.64 °C | 3.1 °C | 3.89 °C | 8.12 °C | 4.13 °C | 9.64 °C | 1.12 °C | 23.4 °C | 5.05 °C | 4.18 °C | 2.79 °C | 1.57 °C | 2.56 °C | 1.7 °C
13 | Cn1ncc(Cl)c1-c1cc(C(=O)N[C@H](CN)Cc2ccc(F)c(F)c2)oc1Cl | -0.41 °C | 1.78 °C | -0.33 °C | 1.08 °C | 0.15 °C | 1.66 °C | -0.06 °C | 1 °C | 0.44 °C | 1.06 °C | 1.78 °C | 0.8 °C | 1.33 °C | 0.28 °C | 0.45 °C | 0.03 °C | 0.82 °C | 0.49 °C | 0.41 °C | 1.67 °C
